Active and inactive are the calls of the source.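 Rule for the calls, unless noted: active = visual image review flags a hit and inhibition of aggregation exceeds 20%; inconclusive = visual hit but inhibition at or below 20%; inactive = no hit on visual image review.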
Tests used:
[1] = inhibitors of TNFa-induced NFkB p65 translocation, primary screen, imaging, HUVEC, MLSMR starter and 10KST1 sets (AID 438;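 active = inhibition above 20% together with a positive visual image hit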;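 note: compound added about 3h40 before a 20 min TNFalpha stimulation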;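 for inhibition: signal is the nuclear over cytoplasmic p65 intensity ratio per well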); conditions: HUVEC TNFa-induced p65 nuclear translocation; cell count: measured here: nuclei count (cytotoxicity indicator), at 2.08 µM; inhibition: at 2 µM, stronger effect = higher value, 0% TNFa-plus-vehicle, 100% no-TNFa wells
[2] = reduction of polyQ htt aggregates in cells – imaging, exon1htt(103Q)mCFP cells, high-content imaging, primary screen (AID 483); conditions: exon1htt(103Q)mCFP cell line, aggregate imaging, at 2 µM; inhibition of aggregation: stronger effect = higher value; nuclei count: measured here: cell count, toxicity;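 note: compound exposure lasted 3 days before fixation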;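 for nuclei count: percent of the per-plate median nuclei count of sample wells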
[3] = endothelial E-selectin expression blockers – imaging, HUVEC, immunofluorescence, MLSMR starter and 10KST1 sets, primary screen (AID 487;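 active = visually confirmed hit in the image check and inhibition above 20%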;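 for inhibition: signal is fraction of cell area covered by stained E-selectin grains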;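 for nuclei count: 100% = median nuclei count of all wells on the same plate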); conditions: HUVEC TNFalpha-induced E-selectin immunofluorescence imaging, at 2 µM; inhibition: stronger effect = higher value; nuclei count: measured here: cell number, toxicity
[4] = target: Voltage-gated potassium channel subunit beta-2 (Rattus norvegicus) (UniProt P62483); test: inhibitors of rat Kvbeta2 reductase activity – biochemical, NADPH fluorescence, primary screen (AID 622;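 active = fluorescence slope higher than the sample average by over 3 SD, cut at about -0.22 in these data, passing the limit was not always enough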;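 note: slope of raw intensity against log time taken from 70 to 1610 s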); conditions: recombinant KvBeta, 4-cyanobenzaldehyde reduction, at 10 µM, stronger effect = higher value
Chain of Voltage-gated potassium channel subunit beta-2 (Rattus norvegicus) (P62483 whole entry, looked up): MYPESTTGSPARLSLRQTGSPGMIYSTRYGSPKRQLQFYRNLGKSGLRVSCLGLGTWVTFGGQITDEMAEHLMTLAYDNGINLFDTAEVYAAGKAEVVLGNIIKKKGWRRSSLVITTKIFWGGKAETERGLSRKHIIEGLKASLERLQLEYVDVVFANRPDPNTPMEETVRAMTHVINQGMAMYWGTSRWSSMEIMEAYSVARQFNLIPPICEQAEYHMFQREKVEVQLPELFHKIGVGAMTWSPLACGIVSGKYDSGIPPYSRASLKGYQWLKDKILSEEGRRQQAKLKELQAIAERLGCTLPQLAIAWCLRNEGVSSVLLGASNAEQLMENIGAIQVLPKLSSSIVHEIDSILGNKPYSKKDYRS

[5] = target: Voltage-gated potassium channel subunit beta-2 (Rattus norvegicus) (UniProt P62483); test: enhancers of rat Kvbeta2 NADPH turnover – biochemical, NADPH fluorescence, primary screen (AID 623;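 active = NADPH fluorescence slope more negative than the mean of all samples by about 3 SD, 99.7% confidence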;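 note: fluorescence intensity change per second fitted from 20 to 320 s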); conditions: Recombinant KvBeta, NADPH fluorescence decrease slope, 10 min; at 10 µM; stronger effect = lower value
[6] = target: Alpha-2C adrenergic receptor (Homo sapiens) (UniProt P18825); test: compounds altering alpha2C-coupled GIRK flux – cell-based, HEK293 alpha2C/GIRK1/2, thallium flux, primary screen (AID 624;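 active = fluorescence slope after compound addition differing from the mean of all screened samples at 99.7% confidence, in either direction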;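 note: slope of fluorescence ratio to pre-addition baseline per second over 15 to 24 s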); conditions: thallium flux BTC fluorescence, at 10 µM, actives lie on both sides
Chain of Alpha-2C adrenergic receptor (Homo sapiens) (P18825 whole entry, looked up): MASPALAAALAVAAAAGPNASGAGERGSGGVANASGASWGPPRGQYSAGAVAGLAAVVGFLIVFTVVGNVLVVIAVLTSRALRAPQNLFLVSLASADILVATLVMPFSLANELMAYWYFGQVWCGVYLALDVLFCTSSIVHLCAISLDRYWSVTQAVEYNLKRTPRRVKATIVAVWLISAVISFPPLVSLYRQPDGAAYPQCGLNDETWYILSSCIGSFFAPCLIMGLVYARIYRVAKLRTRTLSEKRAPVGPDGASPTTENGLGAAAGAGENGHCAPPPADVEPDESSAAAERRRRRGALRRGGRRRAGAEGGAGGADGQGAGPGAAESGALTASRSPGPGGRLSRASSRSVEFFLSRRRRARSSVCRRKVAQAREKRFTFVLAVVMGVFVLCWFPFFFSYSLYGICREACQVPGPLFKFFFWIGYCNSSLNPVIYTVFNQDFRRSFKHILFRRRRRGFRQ

[7] = blockers of RIG-like receptor reporter activation – cell-based, Sendai virus stimulus, luciferase, 10K MLSCN set, TLR/RLR signaling modifier project, primary screen (AID 602276;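 active = inhibition at or above 50% at 10 µM; inactive = inhibition below 50%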;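 note: firefly luciferase from ISG56 promoter only with Renilla not read in this screen; 0% = Sendai virus plus DMSO and 100% = medium plus DMSO without virus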); conditions: HEK293 RL24 IRF3 luciferase reporter, at 10 µM, stronger effect = higher value
[8] = TLR3 IRF3 reporter activation blockers – cell-based, poly I:C stimulus, luciferase, 10K MLSCN set, primary screen (AID 602277;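 active = inhibition of the reporter signal at or above 50%; inactive = inhibition below 50%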); conditions: HEK293-TLR3 RL24 IRF3 luciferase reporter, at 10 µM, stronger effect = higher value

| Structure (SMILES) | cell count [1] | inhibition [1] | inhibition of aggregation [2] | nuclei count [2] | inhibition [3] | nuclei count [3] | fluorescence slope [4] | NADPH fluorescence slope [5] | slope [6] | inhibition [7] | inhibition [8] |
| --- | --- | --- | --- | --- | --- | --- | --- | --- | --- | --- | --- |
| Cc1cc(=O)oc2ccc(OCC(=O)N(Cc3ccc(F)cc3)Cc3ccco3)cc12 | 751 | 2.2% (inactive) | -0.1% (inactive) | 95.6% | -150% (inactive) | 107% | -0.493 (inactive) | 2.4e-05 (inactive) | 0.00494 (inactive) | -10.8% (inactive) | -19% (inactive) |
| CCCN(CCC)CCNS(=O)(=O)c1ccc2c(c1)oc(=O)n2C | 346 | -13.8% (inactive) | -2.5% (inactive) | 77.3% | -106% (inactive) | 119% | -0.427 (inactive) | -3.3e-05 (inactive) | 0.00461 (inactive) | 9.38% (inactive) | 10.9% (inactive) |
| c1cc(C(c2nnnn2C2CCCC2)N2CCOCC2)ccn1 (stereo not drawn) | 392 | -7.3% (inactive) | 27.3% (inactive) | 78.3% | 38.6% (inactive) | 97.3% | -0.522 (inactive) | 2.4e-05 (inactive) | 0.00524 (inactive) | 18.3% (inactive) | 21.2% (inactive) |
| CCOC(=O)c1sc(NC(=O)c2c(C)nn(Cc3ccccc3)c2C)cc1C | 395 | -7.8% (inactive) | 42.3% (active) | 60% | -20.6% (inactive) | 106% | -0.448 (inactive) | -0.000126 (inactive) | 0.00542 (inactive) | -9.51% (inactive) | -3.87% (inactive) |
| COc1ccccc1N1CCN(Cc2nnnn2CCc2ccccc2)CC1 | 497 | -3.1% (inactive) | 2% (inactive) | 99.9% | -42.8% (inactive) | 92% | -0.565 (inactive) | 8e-05 (inactive) | 0.00514 (inactive) | -6.87% (inactive) | 0.354% (inactive) |
| COc1cccc(C2CC(c3ccccc3)n3ncnc3N2)c1 (stereo not drawn) | 564 | 4.1% (inactive) | -12% (inactive) | 90.7% | 17.4% (inactive) | 82% | -0.6 (inactive) | -2.8e-05 (inactive) | 0.00718 (inactive) | 5.93% (inactive) | 33.2% (inactive) |
| CCn1nnnc1SCC(=O)N1CCOCC1 | 707 | 11.3% (inactive) | -2% (inactive) | 122% | -0.6% (inactive) | 122% | -0.637 (inactive) | 3.1e-06 (inactive) | 0.0034 (inactive) | 14.6% (inactive) | 8.47% (inactive) |
| COc1cccc(C2CC(c3ccc(C)cc3)Nc3nc(N)nn32)c1 (stereo not drawn) | 538 | 2.3% (inactive) | 23.1% (inactive) | 102% | 28% (inactive) | 101% | -0.564 (inactive) | 4e-05 (inactive) | 0.0074 (inactive) | -7.82% (inactive) | 16.6% (inactive) |
| Cn1c(=O)[nH]c(=O)c2c1nc(NCCCn1ccnc1)n2Cc1ccccc1 | 433 | 0.3% (inactive) | -7.8% (inactive) | 130% | -46.4% (inactive) | 119% | -0.603 (inactive) | -3.4e-05 (inactive) | 0.00342 (inactive) | -9.45% (inactive) | -6.06% (inactive) |
| Cc1nnc(SC(=O)N2c3ccccc3Sc3ccccc32)s1 | 348 | 12% (inactive) | 39.8% (active) | 99.9% | 27.8% (inactive) | 107% | -0.31 (inactive) | -1.7e-05 (inactive) | 0.00696 (inactive) | 5.05% (inactive) | 65.9% (active) |
| CCn1cc(C(=O)NCCCOC)c(=O)c2cc(S(=O)(=O)N(C)C)ccc21 | 693 | -5% (inactive) | 6% (inactive) | 82.6% | -42.6% (inactive) | 112% | -0.418 (inactive) | 3.3e-05 (inactive) | 0.00533 (inactive) | 4.09% (inactive) | 31.3% (inactive) |
| O=C(C1CCCO1)N1CCc2ccccc21 (stereo not drawn) | 445 | 6% (inactive) | -16.9% (inactive) | 108% | -32.9% (inactive) | 108% | -0.404 (inactive) | 5.9e-05 (inactive) | 0.00647 (inactive) | 9.45% (inactive) | 36.8% (inactive) |
| CCN(CC(=O)O)S(=O)(=O)c1cc(Cl)ccc1Cl | 353 | 5.6% (inactive) | 10.8% (inactive) | 97.3% | -33.4% (inactive) | 75.2% | -0.416 (inactive) | -2.7e-05 (inactive) | 0.00473 (inactive) | -0.0466% (inactive) | -0.284% (inactive) |
| O=C1OC(N2CCN(c3ccccn3)CC2)c2ccccc21 (stereo not drawn) | 697 | 9.1% (inactive) | -14.4% (inactive) | 104% | 34.3% (inactive) | 88.3% | -0.633 (inactive) | -3.6e-05 (inactive) | 0.00362 (inactive) | 19.9% (inactive) | 12% (inactive) |
| CCSc1ccccc1C(=O)NCc1ccc(S(N)(=O)=O)cc1 | 327 | 1.1% (inactive) | -5.9% (inactive) | 104% | -78.4% (inactive) | 120% | -0.435 (inactive) | -4.5e-05 (inactive) | 0.00523 (inactive) | 18.1% (inactive) | 16.5% (inactive) |
| O=C(NC1CCCCC1)C(c1ccc(Cl)cc1)N(C(=O)c1cnccn1)c1ccc2c(c1)OCO2 (stereo not drawn) | 694 | 3.4% (inactive) | 21.6% (inactive) | 93.8% | -87% (inactive) | 110% | -0.392 (inactive) | -3.7e-05 (inactive) | 0.00597 (inactive) | 11.2% (inactive) | 7.2% (inactive) |
| Cc1ccc(S(=O)(=O)N2CCN(C(=O)CSC3CCCC3)CC2)c(C)c1 | 318 | 3.7% (inactive) | -0.7% (inactive) | 93.6% | -425% (inactive) | 110% | -0.482 (inactive) | 4.3e-06 (inactive) | 0.00451 (inactive) | 17.2% (inactive) | 14.9% (inactive) |
| Cc1ccc(S(=O)(=O)CC(=O)N2CCCCCC2)cc1 | 615 | 9.2% (inactive) | 17% (inactive) | 103% | -33% (inactive) | 112% | -0.504 (inactive) | -5.2e-05 (inactive) | 0.0061 (inactive) | -16.3% (inactive) | -15.4% (inactive) |
| Cc1cc(Br)ccc1NC(=O)CCN1C(=O)c2ccncc2C1=O | 403 | 3.8% (inactive) | -19.7% (inactive) | 96.6% | 39.2% (inactive) | 89.7% | -0.51 (inactive) | -3.1e-05 (inactive) | 0.00525 (inactive) | -13.8% (inactive) | 13.1% (inactive) |
| COC(=O)C1C(=O)C2=C(CC1C)NC(=O)CC2c1ccccc1 (stereo not drawn) | 285 | -14.6% (inactive) | 14.6% (inactive) | 92.8% | 48.6% (inactive) | 80.1% | -0.388 (inactive) | -4.9e-05 (inactive) | 0.00369 (inactive) | 9.64% (inactive) | 22.4% (inactive) |
| CN(C)CCNc1oc(-c2ccccc2F)nc1C#N | 648 | 7.1% (inactive) | -11.1% (inactive) | 110% | -40% (inactive) | 116% | -0.062 (active) | 9.2e-06 (inactive) | 0.00579 (inactive) | 0.672% (inactive) | 34.3% (inactive) |
| O=C(Cn1ncc2c1-c1ccccc1OC2)Nc1ccc(Cl)cn1 | 462 | -2.9% (inactive) | -7.1% (inactive) | 114% | -55% (inactive) | 116% | -0.573 (inactive) | -3.2e-05 (inactive) | 0.00703 (inactive) | 9.19% (inactive) | 29.8% (inactive) |
| COc1cccc(C=Nc2ccc3c(c2)OCCO3)c1O | 301 | 5.1% (inactive) | 9% (inactive) | 97.3% | 25.8% (inactive) | 83.4% | -0.501 (inactive) | -3.1e-05 (inactive) | 0.00551 (inactive) | 12.6% (inactive) | -2.51% (inactive) |
| CCC(C)(C)NC(=O)CN(C(=O)c1snc(C(N)=O)c1N)c1ccc2c(c1)OCO2 | 688 | -7.3% (inactive) | 0.7% (inactive) | 103% | -39.8% (inactive) | 120% | -0.517 (inactive) | 3.3e-05 (inactive) | 0.00589 (inactive) | 13.1% (inactive) | 14.6% (inactive) |
| O=C(NCCSCc1ccco1)Nc1cccc(Cl)c1 | 502 | 3.6% (inactive) | -7.7% (inactive) | 99.9% | -67.4% (inactive) | 115% | -0.673 (inactive) | 1.6e-05 (inactive) | 0.0115 (inactive) | 2.33% (inactive) | -54.8% (inactive) |
| O=C(c1ccc2ccccc2n1)N1CCN(c2ccccc2)CC1 | 874 | 0% (inactive) | -15% (inactive) | 107% | -78.3% (inactive) | 142% | -0.476 (inactive) | 9.7e-06 (inactive) | 0.00614 (inactive) | -18.5% (inactive) | -4.71% (inactive) |
| CC(C)COC(=O)C1[C@H]2C(=O)N(Cc3cccs3)C[C@]23C=C[C@H]1O3 (stereo partly drawn) | 483 | 3.3% (inactive) | -2.4% (inactive) | 97.4% | -44.8% (inactive) | 127% | -0.393 (inactive) | -1.4e-05 (inactive) | 0.00385 (inactive) | 9.95% (inactive) | 32.4% (inactive) |
| Oc1ccc(Nc2nc(-c3ccc(O)cc3)cs2)cc1 | 277 | 15.1% (inactive) | 18.9% (inactive) | 71.8% | -20.5% (inactive) | 124% | -0.429 (inactive) | -4.3e-05 (inactive) | 0.00332 (inactive) | -43% (inactive) | -59.8% (inactive) |

Source: PubChem BioAssay
